Assay outcomes: PubChem, National Center for Advancing Translational Sciences (NCATS)
ALOX12 inhib – inhibitors of human 12-lipoxygenase (ALOX12); actives 0.12% (n = 150,000); P18054; purified 12-hLO, xylenol orange hydroperoxide absorbance; Potency, µM (top dose mostly 57.1 µM), hits mostly inhibitors; further: nearly all actives have a fitted effect of over 55% in size
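Purified human 12hLO (150 nM final) was preincubated with compounds for 15 min at room temperature in 25 mM Hepes pH 7.0, 0.01% Triton X-100, then reacted with 40 uM arachidonic acid for 30 min. Hydroperoxide was detected with ferrous iron/xylenol orange.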
PNC assembly inh – inhibitors of perinucleolar compartment assembly; PC3M PTB-GFP, PNC prevalence imaging, 16 h; active compounds read low; activity change (PNC), negative = inhibition, % at 10 µM; actives 3.1% (n = 140,000);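 active means readout at or below -70, meaning at least 70% loss of cells showing the perinucleolar compartment, a nuclear body marking cancer cells; inconclusive means readout between -30 and a set limit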
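Read-out is percentage of cells bearing a perinucleolar compartment, from automated 20x imaging of fixed, Hoechst-stained PC3M PTB-GFP cells. Cells were seeded 4 h, then exposed 16 h to compound (23 nl of library stock) in duplicate plates.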
15-hLO-2 inh – inhibitors of human 15-lipoxygenase 2 (ALOX15B); O15296; purified 15hLO-2, xylenol orange hydroperoxide absorbance; Potency, µM (top dose mostly 57.1 µM), usual class: inhibitors; actives 0.56% (n = 110,000); further: nearly all actives have a fitted effect of over 60% in size
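Read-out: hydroperoxide product oxidises ferrous iron, measured as xylenol orange complex via the 573-to-405 nm absorbance ratio after 30 min. Reaction: 50 nM enzyme, 15 min compound preincubation, 45 uM arachidonic acid, 90 min RT, Hepes pH 7.5 with Triton X-100.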
IMPase inh – IMPase inhibition in cells | CHO-M1 cells, IP1 accumulation, HTRF TR-FRET ratio | inhibition (IP1 accumulation), % at 46.1 µM | AID 901 | 120,000 tested, under 10 active; active means well fitted curve in the direction sought with a large enough effect in the signal ratio, not every such curve was filed as active; inconclusive means small, poorly fitted or top-dose-only effect, or a change in a side signal; inactive means no such curve, though single readings can be large or run the other way; the % refers to the signal ratio;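 further: cells stimulated with carbachol in lithium chloride buffer; higher means more IMPase inhibition seen as more IP1 and lower FRET ratio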
Target sequence (P97697 whole entry, looked up): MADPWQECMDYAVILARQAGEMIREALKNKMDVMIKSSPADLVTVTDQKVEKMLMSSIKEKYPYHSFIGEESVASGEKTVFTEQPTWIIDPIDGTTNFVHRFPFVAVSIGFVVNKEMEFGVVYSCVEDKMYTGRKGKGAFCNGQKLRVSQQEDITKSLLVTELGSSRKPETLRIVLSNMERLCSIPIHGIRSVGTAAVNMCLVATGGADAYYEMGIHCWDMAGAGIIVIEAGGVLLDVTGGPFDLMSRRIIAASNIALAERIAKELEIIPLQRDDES
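The IP-One HTRF competitive assay in carbachol-stimulated CHO-M1 cells quantifies cellular IP1. Compounds spanned up to 46 uM final, and activity is expressed as AC50 from concentration-response fits of the ratio and donor data.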
IMPase Li cell – IMPase inhibition in cells with lithium potentiation; CHO-M1 cells, IP1 TR-FRET (IP-One), carbachol + lithium; Potency, µM (highest dose often 59.4 µM), most hits filed as inhibitors; actives 0.35% (n = 210,000); AID 1457;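 further: IP1 builds up when IMPase is blocked and the TR-FRET signal falls; nearly all actives have a fitted effect of over 50% in size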
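Concentration–response in CHO-M1 cells, lithium-potentiated; 30 min at 37C. IP1 detected by competitive TR-FRET after 10 min lysis at RT. Hill-fitted AC50.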
Hits are given with their value; 0 = inactive; ? = inconclusive; - = not tested or not shown; [ ] = remark or other dose. The entries come from a sample that favours hits as a whole. Unless noted, the call rests on the fitted dose curve; in most records, active means well fitted curve in the direction sought with a large enough effect; inconclusive means small, poorly fitted or top-dose-only effect, or another doubt; inactive means no such curve, though single readings can be large; an effect the other way counts as inactive or inconclusive.

SMILES	ALOX12 inhib	PNC assembly inh	15-hLO-2 inh	IMPase inh	IMPase Li cell
C#CCn1c(S(=O)(=O)Cc2ccc(F)cc2)nc(-c2ccccc2)c1-c1ccccc1	0	-105.9	0	0	0
CCOC(=O)N1CCN(S(=O)(=O)c2ccc(C(=O)Nc3nnc(C4CC4)o3)cc2)CC1	0	0	-	-	0
O=C(COc1ccc(Cl)cc1Cl)NC(=S)Nc1ccccc1C(=O)O	-	-	-	-	0
O=C(COC(=O)Cc1ccsc1)NCC1CCCCC1	0	-90	0	0	0
Cc1ccc(-n2nnnc2SCC(=O)N2CCN(C(=O)c3ccco3)CC2)c(C)c1	0	-83	0	0	0
O=C(Nc1cc(C(F)(F)F)ccc1N1CCCC1)c1cccnc1	0	-89.5	0	0	0
Cc1ccccc1SCc1noc(C(=O)NC(C)C)c1C(=O)O	0	-91	0	0	0
CC(=O)Oc1ccc(/C=C/C(=O)CC2OC(Oc3cc(OC(C)=O)c4c(c3)O[C@@H](c3ccc(OC(C)=O)cc3)CC4=O)C(OC(C)=O)C(OC(C)=O)C2OC(C)=O)cc1 (stereo not given in full)	0	-	0	0	0
COc1ccc(OCC(=O)N/N=C/C=C/c2ccccc2)cc1	0	-115	-	0	0
O=S(=O)(CCn1cccc1)CCn1cccc1	0	-100.0	-	0	0
COCc1cc(C)n(CC(=O)Nc2ccc(NC(C)=O)cc2)c(=O)c1C#N	-	-	-	0	-
NS(=O)(=O)c1ccc(NC(=S)NCc2cccc(Cl)c2)cc1	0	0	-	0	-
CCOC(=O)c1cnc(SCc2nc(N)nc(Nc3ccc(C)cc3)n2)nc1N	0	-81	0	0	0
CC[C@@](N)(C(=O)O)c1ccc(C(=O)O)cc1	0	-	0	0	0
CCOC(=O)c1c(NC(=O)COC(=O)Cn2c(C(F)(F)F)nc3ccccc32)sc(C)c1C	0	?	0	0	0
N#Cc1c(/N=C/c2ccc(Br)s2)sc2c1CCC2	0	-100	-	0	0
COCOc1c2c(c(OCOC)c3c(OCOC)cccc13)/C(=N/NS(C)(=O)=O)C1=C2CCCC1	-	-	-	-	0
NC(=O)C[C@@H](N)c1nn[nH]n1	0[11.4 µM]	-	0[11.4 µM]	-	0
O=c1c2c(nc3nc(COc4ccccc4)[nH]n13)CCC2	0	-110	0	0	0
O=C(NCc1cccnc1)c1ccc(Cl)c(Cl)c1	0	?	0[2.29 µM]	0	0
Cc1csc(NC(=O)CSc2nnc3ncccn23)n1	0	?	0	0	-
COc1ccc(OC)c(S(=O)(=O)Nc2ccc(O)c3ccccc23)c1	0	?	16µM	0	0
CC(C)CCNC(=O)c1nnc(Cc2ccc(Cl)cc2)o1	0	-110	0	0	0
COc1ccccc1N1CCN(C(=O)c2sc3nc(-c4ccccc4)cn3c2C)CC1	0	-95	0	0	0
CCCCCC1CC(CC(=O)Nc2nncs2)C(=O)O1 (stereo not given)	0	-100.0	-	0	0
SMILES	ALOX12 inhib	PNC assembly inh	15-hLO-2 inh	IMPase inh	IMPase Li cell
O=C(CSc1nc2nc(-c3cccs3)cc(C(F)(F)F)c2c(=O)[nH]1)NCc1ccco1	0	0	0	?	8.91µM
Cc1nnc(SCC(=O)Nc2ccc(Cl)cn2)s1	0	-119.3	-	0	0
C=CC[C@H]1CC(Cc2ccccc2)=C[C@H](CC=C)N1	0	-81	-	-	0
CC(=O)CSc1nnc(Cc2ccc3c(c2)OCO3)o1	0	-100.0	-	0	0
COc1ccc(C2C(C#N)=C(SC)NC3=C2C(=O)CC(C)(C)C3)cc1 (stereo not given)	0	?	0	0	0
O=c1cc(O)c2c(=O)n(C3CCCCC3)c3ccccc3c2o1	0	0	0	0	0
CCC(=O)NCCNc1ccc([N+](=O)[O-])cn1	0	-81	-	-	0
COc1ccc(OC)c(C2C(C(=O)c3cc4ccccc4o3)=C(O)C(=O)N2c2cc(C)on2)c1 (stereo not given)	0	?	0	?	11µM
CCOC(=O)CSc1nc(C)c2cc(OC)ccc2n1	0	0	0	0	0
CCC1C2CN(C(C)=O)CC=C2C(C#N)=C(N)C1(C#N)C#N (stereo not given)	0	0	0	0	0
CCCC(C)NC(=O)c1ccc(F)cc1 (stereo not given)	0	-82	0	0	0
N#CCCn1c(=O)c(-c2cccs2)nc2cnc(N3CCOCC3)nc21	-	-	0	-	0
O=C1S/C(=C/c2ccc(N3CCOCC3)o2)C(=O)N1Cc1c(F)cccc1Cl	0	0	?	0	0
COc1ccc(-c2cc(C(F)(F)F)c(C#N)c(SCC(=O)Nc3cccc(C)c3)n2)cc1	-	-	-	0	-
O=C(CCS(=O)(=O)c1cc(Br)cc2c1N(C(=O)C1CC1)CC2)NCc1ccccc1Cl	-	-	-	0	-
COc1ccc(Cl)cc1NC(=O)CN1C(=O)CCS(=O)(=O)c2ccccc21	0	-100.0	-	0	0
CCOC(=O)c1c(NC(=O)CSc2nncn2C)sc(C)c1C	0	-80.6	0	0	0
Cc1nc2cnc(Oc3ccccc3)nc2n(CCc2ccccc2)c1=O	0	-	0	-	0
Cc1c(NC(=S)N/N=C/C=C/c2ccc([N+](=O)[O-])cc2)c(=O)n(-c2ccccc2)n1C	0	-109	-	-	0
Cc1ccc(-n2c3c(c(=O)[nH]c2=O)C(NC(=O)C(C)(C)C)(C(F)(F)F)C(=O)N3)cc1 (stereo not given)	-	-	-	0	-
COc1ccccc1N1CCN(C(=O)c2oc3ccc(Br)cc3c2C)CC1	0	-95	-	-	0
O=C(c1ccco1)N1CCC2(CCCN(c3ncccn3)C2)CC1	0	-	0	-	?
COc1cc(C2C(C(=O)c3ccco3)=C(O)C(=O)N2c2cc(C)on2)cc(Br)c1O (stereo not given)	0	0	0	0	0
CCOc1cccc(CNc2ccc(O)cc2)c1OCc1ccc(Cl)cc1Cl	?	0	1.6µM	0	0
C[C@@H](C(=O)Nc1ccc2ccccc2c1)[C@@H]1C[C@@]1(C)[C@@H](NS(=O)(=O)c1ccc(-c2ccccc2)cc1)c1ccccc1	0	-	0	-	0
SMILES	ALOX12 inhib	PNC assembly inh	15-hLO-2 inh	IMPase inh	IMPase Li cell
COc1cccc(CNc2cccc3cccnc23)c1O	0	-94	0	0	0
CC(=O)c1sc2nc(-c3ccc(C)cc3)c3c(c2c1N)CCCC3	0	0	-	-	0
Nc1ccccc1C(=O)C[C@@H](N)C(=O)O	-	-	-	-	0
Cc1nc(N(C)C)c2sc(=S)n(C)c2n1	0	?	0	?	0
O=C(Cc1ccccc1)Nc1nc(-c2cccc([N+](=O)[O-])c2)cs1	0	-103	-	0	0
CCS(=O)(=O)N1CCCC(C(=O)NCCc2ccc(OC)c(OC)c2)C1 (stereo not given)	0	0	0[2.29 µM]	0	0
O=C(O)COc1ccccc1C1Nc2ccccc2-c2nnc(SCc3ccc(Cl)cc3)nc2O1 (stereo not given)	-	-	-	0	-
N#Cc1cccc(-c2nccc(-n3ccnc3)n2)c1	-	-	?	-	0
CC(C)N=C=NC(C)C	0	-	0	-	0
